Compound activity deposited in PubChem BioAssay by National Center for Advancing Translational Sciences (NCATS).
Shown are actives, neighbours in structure and some others; about 2.4% of the full set was active somewhere.
HepG2 viability: qHTS for Inhibitors of TGF-b: Cytotox Counterscreen; HepG2 CAGA-GFP viability, ATP luminescence, 18 h; Potency, µM (series often up to 46.1 µM), inactives show top-dose activity change, negative = cytotoxicity, usual class: cytotoxic; hit rate 0.76% among 410,000
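CellTiter-Glo luminescence gave cytotoxicity after 18 hours at 37 degrees C. The cells were HepG2 CAGA-GFP in 1% FBS DMEM, stimulated with 500 pg/mL TGF-beta after compound addition. %Activity was normalised to no-cell wells (complete cell-killing) and DMSO (no toxicity), and curves were fitted and classified.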
S2 tox: Viability Counterscreen for Primary qHTS for Inhibitors of ATXN expression; S2 cells (HEK-293 line with an ATXN2-luciferase reporter) viability, CellTiter-Fluor protease fluorescence, 24 h; AID 651635, 2014; hit rate 0.49% among 400,000; Potency, µM (series often up to 56.7 µM), hits mostly cytotoxic; further: nearly all actives have a fitted effect of over 40% in size
TGFb SMAD3 inh: qHTS for Inhibitors of TGF-b; HepG2 CAGA-GFP TGF-b/SMAD3 reporter, GFP fluorescence, 18 h; TGF-beta stimulated, 500 pg/mL final; Potency, µM (titrated, usually from 46.1 µM), for the others: top-dose activity, negative = inhibition, actives largely listed as inhibitors; hit rate 1.2% among 410,000; AID 588855, 2011; further: on the % scale 0 is the no-effect control and ±100 the full control effect; nearly all actives have a fitted effect of over 65% in size
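First, reporter cells (HEPG2 CAGA-GFP) rested 2 h at 37 degrees C. Next, compounds were pinned in and TGF-beta added to 500 pg/mL final. After 18 h, GFP was imaged per cell and summed per well.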
Anesthetic bind: qHTS Assay for Identification of Novel General Anesthetics; Ferritin light chain (Equus caballus), P02791; apoferritin/1-aminoanthracene competitive binding, fluorescence; Potency, µM (doses to about 77.5 µM), inactives show at the top dose activity change, negative = displacement, most hits filed as inhibitors; hit rate 0.074% among 350,000; further: on the % scale 0 is the no-effect control and ±100 the full control effect; nearly all actives have a fitted effect of over 20% in size
Target sequence (P02791 2-175 limits assumed): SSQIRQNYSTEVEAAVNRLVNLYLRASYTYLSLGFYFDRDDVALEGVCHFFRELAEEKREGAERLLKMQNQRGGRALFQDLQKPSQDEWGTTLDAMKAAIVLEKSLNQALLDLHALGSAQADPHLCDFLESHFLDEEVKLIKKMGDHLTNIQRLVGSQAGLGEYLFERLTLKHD
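Apoferritin-based anesthetic binding model; compound displacement of fluorescent 1-AMA measured as endpoint fluorescence after 10 minutes at room temperature, scaled to free-ligand and complex controls.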
ATXN2 expr inh: Primary qHTS for Inhibitors of ATXN expression; Potency, µM (top dose mostly 57 µM), for inactives: at the top dose activity change, negative = inhibition, actives largely listed as inhibitors; HEK-293 ATXN2-luciferase reporter, luminescence, 24 h; hit rate 0.72% among 360,000; AID 1745845, 2022; further: on the % scale 0 is the no-effect control and ±100 the full control effect; nearly all actives have a fitted effect of over 55% in size
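ATXN2-luciferase reporter cells (luciferase flanked by upstream and downstream ATXN2 gene portions) were treated 24 h at 37 °C with compounds at up to 57 uM. SteadyGlo luminescence gave expression; GF-AFC fluorescence gave viability.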
Numbers without * were called inactive; i = inactive; ? = inconclusive; . = no result given. The call rests on the fitted dose curve; in most records, active means well fitted curve in the direction sought with a large enough effect; inconclusive means small, poorly fitted or top-dose-only effect, or another doubt; inactive means no such curve, though single readings can be large; an effect the other way counts as inactive or inconclusive. Potency means the concentration at half of the fitted maximal effect.

SMILES | HepG2 viability | S2 tox | TGFb SMAD3 inh | Anesthetic bind | ATXN2 expr inh
O=C(NCCN1CCOCC1)c1cnn(-c2nccc(-c3ccccc3F)n2)c1C1CC1 | . | i | . | . | .
O=C(OCn1ncc(Br)c(Br)c1=O)c1ccccc1Cl | 18µM* | 10µM* | 13µM* | ? | 7.9µM*
Cc1cccc(N(C(=O)Cc2cccs2)C(C(=O)NC2CCCC2)c2ccncc2)c1 (stereo not drawn) | 0% | i | 1% | 4% | -6%
CC(C)(C)n1ncc2c(=O)n(Cc3c(Cl)cccc3Cl)cnc21 | -24% | . | -2% | . | .
COc1ccccc1OCCN1CSC(=S)N(C)C1 | -21% | ? | ? | -6% | 28µM*
O=C(Nc1cccc(-n2cnnn2)c1)c1ccccc1Br | 0% | i | 7% | -2% | -3%
CCOC(=O)c1ccc(NC(=O)c2nc[nH]c2C(=O)N[C@H](C)c2ccccc2)cc1 | -40% | ? | ? | 4% | 32µM*
CN(C)CCCNC(=O)C[C@H]1C[C@H](C(=O)N2CCCCC2)[C@@]2(CCc3ccccc3)c3[nH]c4cc(-c5ccco5)ccc4c3CCN2C1=O | 14µM* | 28µM* | ? | . | ?
COc1ccc(C(=O)N/N=C/c2cc(Br)ccc2O)cc1OC | -19% | i | -8% | -7% | 1.4µM*
Cc1ncc2c(c1CNC(=O)c1ccc3c(c1)OCO3)CCN(C(=O)c1cccc(-n3cccn3)c1)C2 | . | i | . | . | .
O=Nc1c(-c2c(O)[nH]c3cc(Br)ccc23)[nH]c2ccccc12 | 7.9µM* | 11µM* | 8.9µM* | ? | ?
CC(=O)Nc1ccc(SC[C@H](Cc2ccccc2)N2CC[C@@H](N)CCC2=O)cc1 | -11% | . | 16% | . | .
Cc1nn(-c2ccc(Cl)c(Cl)c2Cl)c(=O)c2ccccc12 | 5% | i | 4% | 18µM* | -6%
CCCC(=O)Nc1ccccc1NC(=O)CN(C)S(=O)(=O)c1ccc(C)cc1 | 13µM* | i | -7% | 3% | 4%
O=C1C=C(c2ccc(Cl)c(C(F)(F)F)c2)C[C@@H](c2ccc(F)cc2)C1 | -32% | ? | ? | . | -22%
CCS(=O)(=O)c1ncc(Cl)c(C(=O)N2CCN(c3cccc(Cl)c3)CC2)n1 | 3.2µM* | . | 1µM* | -3% | .
Cc1c(C(=O)NCc2cccc(F)c2)sc2ncnc(NCC3CCCO3)c12 (stereo not drawn) | . | i | . | . | .
Cc1cc(C(=O)COC(=O)c2cc(O)c3ccccc3c2O)c(C)n1CC1CCCO1 (stereo not drawn) | -30% | ? | 14µM* | -10% | -17%
